According to PubChem BioAssay AID1159580 (chemical genetic matrix, 2015):
Among all 5,500 compounds or so, about 2,000 (36%) were called active. About 18% were inconclusive and are not listed. No stated cut-off is given here; in the data, active means normalized growth mostly below about 0.91 (no sharp cut-off); inconclusive means no clear call, values can overlap the other calls; inactive means mostly above about 0.92. This is one part of the list.

Test: chemical genetic growth profiling, strain panel (AID 1159580);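 further: tested at 20 µM; growth read once vehicle control cultures reached saturation at 30 °C; 1 = growth at the plate median or of vehicle wells; lower values mean less growth of the strain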
Conditions: growth OD

Measured: normalized growth

COc1ccc2c(c1OC)C(=O)O[C@H]2[C@H]1c2cc3c(cc2CCN1C)OCO3
inactive: S. cerevisiae deletion strains, locus YJR075W, strain HOC1, active compounds read low 1 | S. cerevisiae deletion strains, locus YKL009W, strain mrt4, active compounds read low 1.03 | S. cerevisiae deletion strains, locus YKL068W, active compounds read low 1 | S. cerevisiae deletion strains, locus YKL085W, strain MDH1 (second series), active compounds read low 1 | S. cerevisiae deletion strains, locus YKL085W, strain MDH1, active compounds read low 1 | S. cerevisiae deletion strains, locus YKL160W, strain elf1, active compounds read low 0.994 | S. cerevisiae deletion strains, locus YKL190W, strain CNB1, active compounds read low 1 | S. cerevisiae deletion strains, locus YKR001C, strain vps1, active compounds read low 1.03 | S. cerevisiae deletion strains, locus YKR026C, strain gcn3, active compounds read low 1.01 | S. cerevisiae deletion strains, locus YKR091W, strain srl3, active compounds read low 0.99 | S. cerevisiae deletion strains, locus YLL001W, strain dnm1, active compounds read low 0.998 | S. cerevisiae deletion strains, locus YLL026W, active compounds read low 1 | S. cerevisiae deletion strains, locus YLL041C, strain sdh2, active compounds read low 1 | S. cerevisiae deletion strains, locus YLR027C, strain aat2, active compounds read low 1 | S. cerevisiae deletion strains, locus YLR039C, strain RIC1, active compounds read low 1.04 | S. cerevisiae deletion strains, locus YLR058C, strain SHM2, active compounds read low 1 | S. cerevisiae deletion strains, locus YLR102C, strain apc9, active compounds read low 1.01 | S. cerevisiae deletion strains, locus YLR113W, strain HOG1, active compounds read low 1.05 | S. cerevisiae deletion strains, locus YLR221C, strain rsa3, active compounds read low 0.998 | S. cerevisiae deletion strains, locus YLR258W, strain gsy2, active compounds read low 1.01 | S. cerevisiae deletion strains, locus YLR262C, strain YPT6 (second series), active compounds read low 1.01 | S. cerevisiae deletion strains, locus YLR262C, strain YPT6, active compounds read low 1.03 | S. cerevisiae deletion strains, locus YLR268W, strain sec22, active compounds read low 1.01 | S. cerevisiae deletion strains, locus YLR320W, strain mms22, active compounds read low 1 | S. cerevisiae deletion strains, locus YLR330W, strain CHS5, active compounds read low 1.01 | S. cerevisiae deletion strains, locus YLR342W, strain FKS1 (second series), active compounds read low 0.981 | S. cerevisiae deletion strains, locus YLR342W, strain FKS1, active compounds read low 0.996 | S. cerevisiae deletion strains, locus YLR357W, strain rsc2, active compounds read low 1.03 | S. cerevisiae deletion strains, locus YLR370C, strain arc18, active compounds read low 0.994 | S. cerevisiae deletion strains, locus YLR371W, strain rom2, active compounds read low 1.02 | S. cerevisiae deletion strains, locus YLR384C, strain iki3, active compounds read low 1 | S. cerevisiae deletion strains, locus YLR418C, strain cdc73, active compounds read low 1.03 | S. cerevisiae deletion strains, locus YML016C, strain PPZ1, active compounds read low 1 | S. cerevisiae deletion strains, locus YML032C, strain rad52, active compounds read low 1.01 | S. cerevisiae deletion strains, locus YML120C, strain ndi1, active compounds read low 0.987 | S. cerevisiae deletion strains, locus YML124C, strain tub3, active compounds read low 1.01 | S. cerevisiae deletion strains, locus YMR058W, strain fet3, active compounds read low 1 | S. cerevisiae deletion strains, locus YMR078C, strain ctf18, active compounds read low 1 | S. cerevisiae deletion strains, locus YMR125W, strain sto1, active compounds read low 0.991 | S. cerevisiae deletion strains, locus YMR129W, active compounds read low 0.998 | S. cerevisiae deletion strains, locus YMR205C, strain PFK2, active compounds read low 1 | S. cerevisiae deletion strains, locus YMR223W, strain ubp8, active compounds read low 1 | S. cerevisiae deletion strains, locus YMR231W, strain pep5, active compounds read low 0.999 | S. cerevisiae deletion strains, locus YMR263W, strain SAP30, active compounds read low 1 | S. cerevisiae deletion strains, locus YMR307W, strain GAS1, active compounds read low 1.05 | S. cerevisiae deletion strains, locus YNL067W, strain RPL9B, active compounds read low 0.979 | S. cerevisiae deletion strains, locus YNL071W, strain lat1, active compounds read low 0.994 | S. cerevisiae deletion strains, locus YNL128W, strain TEP1, active compounds read low 0.984 | S. cerevisiae deletion strains, locus YNL153C, strain GIM3, active compounds read low 1 | S. cerevisiae deletion strains, locus YNL183C, strain NPR1, active compounds read low 0.979 | S. cerevisiae deletion strains, locus YNL209W, strain ssb2, active compounds read low 1 | S. cerevisiae deletion strains, locus YNL233W, strain BNI4, active compounds read low 1.01 | S. cerevisiae deletion strains, locus YNL248C, strain rpa49, active compounds read low 0.988 | S. cerevisiae deletion strains, locus YNL250W, strain rad50, active compounds read low 1 | S. cerevisiae deletion strains, locus YNL271C, strain bni1, active compounds read low 1 | S. cerevisiae deletion strains, locus YNL298W, strain CLA4, active compounds read low 1.01 | S. cerevisiae deletion strains, locus YNL307C, strain MCK1, active compounds read low 1.01 | S. cerevisiae deletion strains, locus YNL322C, strain KRE1 (second series), active compounds read low 1.01 | S. cerevisiae deletion strains, locus YNL322C, strain KRE1, active compounds read low 1 | S. cerevisiae deletion strains, locus YNR049C, strain mso1, active compounds read low 0.995 | S. cerevisiae deletion strains, locus YNR052C, strain pop2, active compounds read low 0.999 | S. cerevisiae deletion strains, locus YOL006C, strain TOP1, active compounds read low 1.03 | S. cerevisiae deletion strains, locus YOL012C, strain htz1 0.872 | S. cerevisiae deletion strains, locus YOL147C, strain pex11, active compounds read low 1.01 | S. cerevisiae deletion strains, locus YOR001W, strain rrp6, active compounds read low 0.995 | S. cerevisiae deletion strains, locus YOR061W, strain CKA2, active compounds read low 1 | S. cerevisiae deletion strains, locus YOR069W, strain VPS5, active compounds read low 0.997 | S. cerevisiae deletion strains, locus YOR070C, strain gyp1, active compounds read low 0.995 | S. cerevisiae deletion strains, locus YOR080W, strain dia2, active compounds read low 1 | S. cerevisiae deletion strains, locus YOR083W, strain WHI5, active compounds read low 0.988 | S. cerevisiae deletion strains, locus YOR106W, strain vam3, active compounds read low 1.02 | S. cerevisiae deletion strains, locus YOR136W, strain idh2, active compounds read low 1 | S. cerevisiae deletion strains, locus YOR144C, strain elg1, active compounds read low 1.01 | S. cerevisiae deletion strains, locus YOR184W, strain ser1, active compounds read low 0.999 | S. cerevisiae deletion strains, locus YOR231W, strain MKK1, active compounds read low 1.06 | S. cerevisiae deletion strains, locus YOR265W, strain rbl2, active compounds read low 1 | S. cerevisiae deletion strains, locus YOR270C, strain vph1, active compounds read low 0.998 | S. cerevisiae deletion strains, locus YOR290C, strain snf2, active compounds read low 0.975 | S. cerevisiae deletion strains, locus YOR316C, strain cot1, active compounds read low 1 | S. cerevisiae deletion strains, locus YPL051W, strain arl3, active compounds read low 0.982 | S. cerevisiae deletion strains, locus YPL055C, strain LGE1, active compounds read low 0.986 | S. cerevisiae deletion strains, locus YPL078C, strain atp4, active compounds read low 0.996 | S. cerevisiae deletion strains, locus YPL106C, strain sse1, active compounds read low 0.982 | S. cerevisiae deletion strains, locus YPL240C, strain hsp82, active compounds read low 1 | S. cerevisiae deletion strains, locus YPL241C, strain CIN2, active compounds read low 0.997 | S. cerevisiae deletion strains, locus YPL256C, strain CLN2, active compounds read low 1.03 | S. cerevisiae deletion strains, locus YPR119W, strain clb2, active compounds read low 1.01 | S. cerevisiae deletion strains, locus YPR141C, strain kar3, active compounds read low 1.01 | S. cerevisiae deletion strains, locus YPR163C, strain tif3, active compounds read low 1.02 | S. cerevisiae deletion strains, locus YPR167C, strain met16, active compounds read low 1.01 | S. cerevisiae deletion strains, strain wtn01, active compounds read low 1.01 | S. cerevisiae strains, strain wild type, active compounds read low 0.982
